{"source": "PubChem BioAssay AID1159580", "about": "(chemical genetic matrix, 2015)", "test": "chemical genetic growth profiling, strain panel (AID 1159580);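 note: tested at 20 µM; growth read once vehicle control cultures reached saturation at 30 °C; 1 = growth at the plate median or of vehicle wells; lower values mean less growth of the strain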", "conditions": "growth OD", "note": "Out of some 5,500 compounds screened, about 2,000 (36%) were called active. Roughly 18% stayed inconclusive and do not appear here. This is one part of the list. Values without a mark were called inactive. Cut-off read from the data, not from the text of the source: active = normalized growth mostly below about 0.91 (no sharp cut-off); inconclusive = no clear call, values can overlap the other calls; inactive = mostly above about 0.92."}
{"smiles": "CC(=O)O[C@H]1C(=O)[C@@]2(C)C([C@H](OC(=O)c3ccccc3)[C@]3(O)C[C@H](OC(=O)[C@H](O)[C@@H](NC(=O)c4ccccc4)c4ccccc4)C(C)=C1C3(C)C)[C@]1(OC(C)=O)CO[C@@H]1C[C@@H]2O", "note": "(stereo partly specified)", "values": [{"measurement": "normalized growth", "setting": "S. cerevisiae deletion strains, locus YJR066W, strain TOR1, hits give low values", "result": 0.943}, {"measurement": "normalized growth", "setting": "S. cerevisiae deletion strains, locus YJR075W, strain HOC1, hits give low values", "result": 1.04}, {"measurement": "normalized growth", "setting": "S. cerevisiae deletion strains, locus YKL009W, strain mrt4, hits give low values", "result": "0.636 (active)"}, {"measurement": "normalized growth", "setting": "S. cerevisiae deletion strains, locus YKL068W, hits give low values", "result": "0.781 (active)"}, {"measurement": "normalized growth", "setting": "S. cerevisiae deletion strains, locus YKL085W, strain MDH1 (second series), hits give low values", "result": "0.884 (active)"}, {"measurement": "normalized growth", "setting": "S. cerevisiae deletion strains, locus YKL085W, strain MDH1, hits give low values", "result": "0.884 (active)"}, {"measurement": "normalized growth", "setting": "S. cerevisiae deletion strains, locus YKL160W, strain elf1, hits give low values", "result": 1.01}, {"measurement": "normalized growth", "setting": "S. cerevisiae deletion strains, locus YKL190W, strain CNB1, hits give low values", "result": 1.02}, {"measurement": "normalized growth", "setting": "S. cerevisiae deletion strains, locus YKR026C, strain gcn3, hits give low values", "result": 0.999}, {"measurement": "normalized growth", "setting": "S. cerevisiae deletion strains, locus YKR091W, strain srl3, hits give low values", "result": 1}, {"measurement": "normalized growth", "setting": "S. cerevisiae deletion strains, locus YLL001W, strain dnm1, hits give low values", "result": 1.05}, {"measurement": "normalized growth", "setting": "S. cerevisiae deletion strains, locus YLL026W, hits give low values", "result": 0.993}, {"measurement": "normalized growth", "setting": "S. cerevisiae deletion strains, locus YLL041C, strain sdh2, hits give low values", "result": 0.979}, {"measurement": "normalized growth", "setting": "S. cerevisiae deletion strains, locus YLR027C, strain aat2, hits give low values", "result": 0.97}, {"measurement": "normalized growth", "setting": "S. cerevisiae deletion strains, locus YLR039C, strain RIC1, hits give low values", "result": 1.06}, {"measurement": "normalized growth", "setting": "S. cerevisiae deletion strains, locus YLR058C, strain SHM2, hits give low values", "result": 1.03}, {"measurement": "normalized growth", "setting": "S. cerevisiae deletion strains, locus YLR102C, strain apc9, hits give low values", "result": 1.03}, {"measurement": "normalized growth", "setting": "S. cerevisiae deletion strains, locus YLR113W, strain HOG1, hits give low values", "result": 0.945}, {"measurement": "normalized growth", "setting": "S. cerevisiae deletion strains, locus YLR221C, strain rsa3, hits give low values", "result": 1.03}, {"measurement": "normalized growth", "setting": "S. cerevisiae deletion strains, locus YLR258W, strain gsy2, hits give low values", "result": 0.997}, {"measurement": "normalized growth", "setting": "S. cerevisiae deletion strains, locus YLR262C, strain YPT6 (second series), hits give low values", "result": 1.02}, {"measurement": "normalized growth", "setting": "S. cerevisiae deletion strains, locus YLR262C, strain YPT6, hits give low values", "result": 1.15}, {"measurement": "normalized growth", "setting": "S. cerevisiae deletion strains, locus YLR268W, strain sec22, hits give low values", "result": 1.06}, {"measurement": "normalized growth", "setting": "S. cerevisiae deletion strains, locus YLR320W, strain mms22, hits give low values", "result": 1.01}, {"measurement": "normalized growth", "setting": "S. cerevisiae deletion strains, locus YLR330W, strain CHS5, hits give low values", "result": 1.03}, {"measurement": "normalized growth", "setting": "S. cerevisiae deletion strains, locus YLR342W, strain FKS1 (second series), hits give low values", "result": 1.06}, {"measurement": "normalized growth", "setting": "S. cerevisiae deletion strains, locus YLR342W, strain FKS1, hits give low values", "result": 1}, {"measurement": "normalized growth", "setting": "S. cerevisiae deletion strains, locus YLR357W, strain rsc2, hits give low values", "result": 1}, {"measurement": "normalized growth", "setting": "S. cerevisiae deletion strains, locus YLR370C, strain arc18, hits give low values", "result": 1.02}, {"measurement": "normalized growth", "setting": "S. cerevisiae deletion strains, locus YLR371W, strain rom2, hits give low values", "result": 1.03}, {"measurement": "normalized growth", "setting": "S. cerevisiae deletion strains, locus YLR384C, strain iki3, hits give low values", "result": 0.982}, {"measurement": "normalized growth", "setting": "S. cerevisiae deletion strains, locus YLR418C, strain cdc73, hits give low values", "result": "1.25 [resistant] (active)"}, {"measurement": "normalized growth", "setting": "S. cerevisiae deletion strains, locus YML016C, strain PPZ1, hits give low values", "result": 1.03}, {"measurement": "normalized growth", "setting": "S. cerevisiae deletion strains, locus YML032C, strain rad52, hits give low values", "result": 1.05}, {"measurement": "normalized growth", "setting": "S. cerevisiae deletion strains, locus YML120C, strain ndi1, hits give low values", "result": 1.02}, {"measurement": "normalized growth", "setting": "S. cerevisiae deletion strains, locus YML124C, strain tub3, hits give low values", "result": "1.11 [resistant] (active)"}, {"measurement": "normalized growth", "setting": "S. cerevisiae deletion strains, locus YMR058W, strain fet3, hits give low values", "result": 0.968}, {"measurement": "normalized growth", "setting": "S. cerevisiae deletion strains, locus YMR078C, strain ctf18, hits give low values", "result": "1.1 [resistant] (active)"}, {"measurement": "normalized growth", "setting": "S. cerevisiae deletion strains, locus YMR125W, strain sto1, hits give low values", "result": 1.01}, {"measurement": "normalized growth", "setting": "S. cerevisiae deletion strains, locus YMR129W, hits give low values", "result": 0.987}, {"measurement": "normalized growth", "setting": "S. cerevisiae deletion strains, locus YMR205C, strain PFK2, hits give low values", "result": 1.02}, {"measurement": "normalized growth", "setting": "S. cerevisiae deletion strains, locus YMR223W, strain ubp8, hits give low values", "result": "1.12 [resistant] (active)"}, {"measurement": "normalized growth", "setting": "S. cerevisiae deletion strains, locus YMR231W, strain pep5, hits give low values", "result": 0.983}, {"measurement": "normalized growth", "setting": "S. cerevisiae deletion strains, locus YMR263W, strain SAP30, hits give low values", "result": 1.06}, {"measurement": "normalized growth", "setting": "S. cerevisiae deletion strains, locus YMR307W, strain GAS1, hits give low values", "result": 1.09}, {"measurement": "normalized growth", "setting": "S. cerevisiae deletion strains, locus YNL067W, strain RPL9B, hits give low values", "result": 1.02}, {"measurement": "normalized growth", "setting": "S. cerevisiae deletion strains, locus YNL071W, strain lat1, hits give low values", "result": 0.972}, {"measurement": "normalized growth", "setting": "S. cerevisiae deletion strains, locus YNL128W, strain TEP1, hits give low values", "result": 1.05}, {"measurement": "normalized growth", "setting": "S. cerevisiae deletion strains, locus YNL153C, strain GIM3, hits give low values", "result": 1.03}, {"measurement": "normalized growth", "setting": "S. cerevisiae deletion strains, locus YNL183C, strain NPR1, hits give low values", "result": 0.952}, {"measurement": "normalized growth", "setting": "S. cerevisiae deletion strains, locus YNL209W, strain ssb2, hits give low values", "result": 1.01}, {"measurement": "normalized growth", "setting": "S. cerevisiae deletion strains, locus YNL233W, strain BNI4, hits give low values", "result": 1.02}, {"measurement": "normalized growth", "setting": "S. cerevisiae deletion strains, locus YNL248C, strain rpa49, hits give low values", "result": "0.783 (active)"}, {"measurement": "normalized growth", "setting": "S. cerevisiae deletion strains, locus YNL250W, strain rad50, hits give low values", "result": 0.921}, {"measurement": "normalized growth", "setting": "S. cerevisiae deletion strains, locus YNL271C, strain bni1, hits give low values", "result": 1}, {"measurement": "normalized growth", "setting": "S. cerevisiae deletion strains, locus YNL298W, strain CLA4, hits give low values", "result": 0.941}, {"measurement": "normalized growth", "setting": "S. cerevisiae deletion strains, locus YNL307C, strain MCK1, hits give low values", "result": 1.03}, {"measurement": "normalized growth", "setting": "S. cerevisiae deletion strains, locus YNL322C, strain KRE1 (second series), hits give low values", "result": 0.986}, {"measurement": "normalized growth", "setting": "S. cerevisiae deletion strains, locus YNL322C, strain KRE1, hits give low values", "result": 1.03}, {"measurement": "normalized growth", "setting": "S. cerevisiae deletion strains, locus YNR049C, strain mso1, hits give low values", "result": 1}, {"measurement": "normalized growth", "setting": "S. cerevisiae deletion strains, locus YNR052C, strain pop2, hits give low values", "result": "1.09 [resistant] (active)"}, {"measurement": "normalized growth", "setting": "S. cerevisiae deletion strains, locus YOL006C, strain TOP1, hits give low values", "result": 1.01}, {"measurement": "normalized growth", "setting": "S. cerevisiae deletion strains, locus YOL012C, strain htz1", "result": 2.06}, {"measurement": "normalized growth", "setting": "S. cerevisiae deletion strains, locus YOL147C, strain pex11, hits give low values", "result": 1.05}, {"measurement": "normalized growth", "setting": "S. cerevisiae deletion strains, locus YOR001W, strain rrp6, hits give low values", "result": 0.902}, {"measurement": "normalized growth", "setting": "S. cerevisiae deletion strains, locus YOR061W, strain CKA2, hits give low values", "result": 1.03}, {"measurement": "normalized growth", "setting": "S. cerevisiae deletion strains, locus YOR069W, strain VPS5, hits give low values", "result": 1.02}, {"measurement": "normalized growth", "setting": "S. cerevisiae deletion strains, locus YOR070C, strain gyp1, hits give low values", "result": 0.995}, {"measurement": "normalized growth", "setting": "S. cerevisiae deletion strains, locus YOR080W, strain dia2, hits give low values", "result": 1.01}, {"measurement": "normalized growth", "setting": "S. cerevisiae deletion strains, locus YOR083W, strain WHI5, hits give low values", "result": 1.01}, {"measurement": "normalized growth", "setting": "S. cerevisiae deletion strains, locus YOR106W, strain vam3, hits give low values", "result": 0.987}, {"measurement": "normalized growth", "setting": "S. cerevisiae deletion strains, locus YOR136W, strain idh2, hits give low values", "result": "1.1 [resistant] (active)"}, {"measurement": "normalized growth", "setting": "S. cerevisiae deletion strains, locus YOR144C, strain elg1, hits give low values", "result": "1.1 [resistant] (active)"}, {"measurement": "normalized growth", "setting": "S. cerevisiae deletion strains, locus YOR231W, strain MKK1, hits give low values", "result": 0.964}, {"measurement": "normalized growth", "setting": "S. cerevisiae deletion strains, locus YOR265W, strain rbl2, hits give low values", "result": 0.999}, {"measurement": "normalized growth", "setting": "S. cerevisiae deletion strains, locus YOR270C, strain vph1, hits give low values", "result": 0.866}, {"measurement": "normalized growth", "setting": "S. cerevisiae deletion strains, locus YOR290C, strain snf2, hits give low values", "result": 1.02}, {"measurement": "normalized growth", "setting": "S. cerevisiae deletion strains, locus YOR316C, strain cot1, hits give low values", "result": 1.06}, {"measurement": "normalized growth", "setting": "S. cerevisiae deletion strains, locus YPL051W, strain arl3, hits give low values", "result": 0.987}, {"measurement": "normalized growth", "setting": "S. cerevisiae deletion strains, locus YPL055C, strain LGE1, hits give low values", "result": 1.1}, {"measurement": "normalized growth", "setting": "S. cerevisiae deletion strains, locus YPL078C, strain atp4, hits give low values", "result": 0.956}, {"measurement": "normalized growth", "setting": "S. cerevisiae deletion strains, locus YPL106C, strain sse1, hits give low values", "result": 1.04}, {"measurement": "normalized growth", "setting": "S. cerevisiae deletion strains, locus YPL240C, strain hsp82, hits give low values", "result": 0.994}, {"measurement": "normalized growth", "setting": "S. cerevisiae deletion strains, locus YPL241C, strain CIN2, hits give low values", "result": 1.04}, {"measurement": "normalized growth", "setting": "S. cerevisiae deletion strains, locus YPL256C, strain CLN2, hits give low values", "result": 1.1}, {"measurement": "normalized growth", "setting": "S. cerevisiae deletion strains, locus YPR119W, strain clb2, hits give low values", "result": 1.03}, {"measurement": "normalized growth", "setting": "S. cerevisiae deletion strains, locus YPR141C, strain kar3, hits give low values", "result": 0.94}, {"measurement": "normalized growth", "setting": "S. cerevisiae deletion strains, locus YPR163C, strain tif3, hits give low values", "result": 1.05}, {"measurement": "normalized growth", "setting": "S. cerevisiae deletion strains, locus YPR167C, strain met16, hits give low values", "result": "1.08 [resistant] (active)"}, {"measurement": "normalized growth", "setting": "S. cerevisiae deletion strains, strain wtn01, hits give low values", "result": 1.09}, {"measurement": "normalized growth", "setting": "S. cerevisiae strains, strain wild type, hits give low values", "result": 0.995}]}
